The whole screen tested about 310,000 compounds, of which about 1,600 (0.52%) were called active.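 How the source made its calls: active means activation above the mean of controls blocked by dofetilide plus 5 SD; inactive means the rest.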 Many of the other results were omitted from the sample, so actives are more common in it than they were. Square brackets hold non-standard residues; d marks the D form. Peptide text beside a SMILES is read from it. ξ: configuration not given here. ξM = CSCCC(N)C(=O)O
Target: Voltage-gated inwardly rectifying potassium channel KCNH2 (Homo sapiens) (UniProt Q12809)
Sequence (Q12809 whole entry, looked up): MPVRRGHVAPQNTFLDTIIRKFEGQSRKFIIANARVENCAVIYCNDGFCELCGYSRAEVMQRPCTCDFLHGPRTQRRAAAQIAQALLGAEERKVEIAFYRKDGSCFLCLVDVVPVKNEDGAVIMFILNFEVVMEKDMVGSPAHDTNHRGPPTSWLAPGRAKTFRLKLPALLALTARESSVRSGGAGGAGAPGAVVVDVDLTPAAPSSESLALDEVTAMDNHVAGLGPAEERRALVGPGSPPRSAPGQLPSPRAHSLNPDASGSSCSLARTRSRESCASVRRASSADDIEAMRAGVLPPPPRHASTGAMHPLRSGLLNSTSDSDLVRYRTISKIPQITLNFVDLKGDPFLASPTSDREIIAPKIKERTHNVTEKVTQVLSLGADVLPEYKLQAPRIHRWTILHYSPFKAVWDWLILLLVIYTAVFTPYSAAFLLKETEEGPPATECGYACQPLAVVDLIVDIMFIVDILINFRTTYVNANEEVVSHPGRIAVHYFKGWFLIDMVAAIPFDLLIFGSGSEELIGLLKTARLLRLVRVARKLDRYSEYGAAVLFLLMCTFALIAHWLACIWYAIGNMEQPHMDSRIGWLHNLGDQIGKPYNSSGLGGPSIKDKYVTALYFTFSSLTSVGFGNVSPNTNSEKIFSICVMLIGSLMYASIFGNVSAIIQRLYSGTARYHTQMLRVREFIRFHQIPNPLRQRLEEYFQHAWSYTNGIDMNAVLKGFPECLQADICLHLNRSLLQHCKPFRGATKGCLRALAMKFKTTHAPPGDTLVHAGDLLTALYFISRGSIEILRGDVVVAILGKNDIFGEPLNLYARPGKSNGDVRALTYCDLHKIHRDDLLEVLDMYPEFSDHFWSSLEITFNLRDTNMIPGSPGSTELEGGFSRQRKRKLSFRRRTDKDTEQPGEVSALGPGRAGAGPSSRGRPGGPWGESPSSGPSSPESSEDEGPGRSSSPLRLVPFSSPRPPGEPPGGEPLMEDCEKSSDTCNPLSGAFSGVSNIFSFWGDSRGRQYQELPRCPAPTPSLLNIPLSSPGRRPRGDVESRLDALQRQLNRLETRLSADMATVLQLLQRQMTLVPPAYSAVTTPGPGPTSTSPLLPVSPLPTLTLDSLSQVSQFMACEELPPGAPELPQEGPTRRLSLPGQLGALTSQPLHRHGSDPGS
Assay: hERG rescue from dofetilide block, primary screen, cell-based, CHO-hERG, FluxOR thallium flux, dofetilide IC70 (AID 1511);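 further: thallium influx through hERG after potassium depolarization seen as dye fluorescence rise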
Conditions: dofetilide IC70 present, at 10 µM, active compounds read high

Compound	activation (rescue from dofetilide block), less the hit threshold
CC(C)CCNC(=O)C1CCC(CNc2c(N3CCC(C)CC3)c(=O)c2=O)CC1 (stereo not given)	-6.27% (inactive)
CC(C)C(=O)Nc1ccc(C(=O)NNC(=O)c2cccs2)cc1	-4.59% (inactive)
Cc1c(NC(=O)C(C)Oc2cccc(Cl)c2)c(=O)n(-c2ccccc2)n1C (stereo not given)	-2.29% (inactive)
C=CCC1=C/C(=C\c2c(N)n3nc(CC(=O)N4CCOCC4)sc3nc2=O)C=C(OC)C1=O	-8.72% (inactive)
Cc1cc(C)c(S(=O)(=O)c2ccccc2)c(OC(=O)c2c(F)cccc2Cl)n1	8.53% (active)
O=C(O)c1ccc(Cn2c(=S)[nH]c3cc(Cl)ccc3c2=O)cc1	-3.87% (inactive)
N#Cc1c(-c2ccc(F)cc2)cc(C2CC2)nc1SCC(=O)c1cccs1	8.07% (active)
Cc1ccc2nc(-c3ccncc3)cc(C(=O)Nc3ccc4c(c3)OCCO4)c2c1	6.28% (active)
CCc1nnc(NC(=O)c2c(O)c3c([nH]c2=O)CCCC3)s1	-12.7% (inactive)
COC(=O)[C@H](CC(C)C)NC(=O)N1CCCCC1C (stereo not given in full)	-7.74% (inactive)
CCCCOC(=O)NCN1C(=O)C2C3C=CC(C3)C2C1=O (stereo not given)	-3.35% (inactive)
Cc1ccc(S(=O)(=O)N(C)CC(=O)OCC(=O)N2CC(=O)Nc3ccccc32)cc1	-8.2% (inactive)
Cc1nc2ccc(C(=O)N/N=C/c3ccc(O)cc3)cc2[nH]1	-13.1% (inactive)
CCN1CCN(c2nc(Nc3cccc(F)c3)nc(N)c2[N+](=O)[O-])CC1	1.19% (inactive)
COc1cc(OC)c(NC(=O)C2CCCN2C(=O)OCc2ccccc2)cc1Cl (stereo not given)	-14.7% (inactive)
CN(c1ccccc1)S(=O)(=O)c1ccc(Cl)c(C(=O)OCC(=O)N2CCOCC2)c1	4.51% (inactive)
C[N+](C)(C)CCNC(=O)c1c(O)c2c([nH]c1=O)CCCC2	4.89% (active)
CCOc1cc(/C=N/Nc2cc(C)nc3ccc(C)cc23)ccc1O	-14.3% (inactive)
Cc1cccc(Cn2cnc3c(N)c(C)c(C)cc32)c1	-4.77% (inactive)
Oc1c(Cl)cc(Cl)cc1/C=N/c1ncn[nH]1	15.4% (active)
S=C(Cc1ccc(Cl)cc1)N1CCOCC1	-11.3% (inactive)
Cc1cccc(C(=O)NCCCN(C)CCCNC(=O)c2cccc(C)c2)c1	-3.82% (inactive)
Cc1ccc(NC(=O)c2cc([N+](=O)[O-])ccc2Cl)c(O)c1	-3.14% (inactive)
O=C(CCn1c(=S)[nH]c2cc3c(cc2c1=O)OCO3)NCc1ccc(Cl)cc1	4.99% (active)
CCC1(C)Cc2c(sc3nc4n(c(=O)c23)CCCS4)CO1 (stereo not given)	-3.92% (inactive)

Compound	activation (rescue from dofetilide block), less the hit threshold
COc1ccc(/C=C2/S/C(=N/N=C3\CC4CCC3(C)C4(C)C)NC2=O)cc1 (stereo not given)	19.7% (active)
OC(c1nnc(-c2ccccc2)o1)c1cccs1 (stereo not given)	-10.2% (inactive)
CC(=O)Cc1nsc(NC(=O)c2ccc(Cl)cc2Cl)n1	-13.1% (inactive)
Cc1cccc(S(=O)(=O)N2CN(CC3CCCO3)c3nc4ccccc4nc32)c1 (stereo not given)	-10.3% (inactive)
CCCCn1c(=S)[nH]c2ncccc2c1=O	-2.34% (inactive)
O=C(CCl)Nc1cccc(CP(=O)(c2ccccc2)c2ccccc2)c1	-8.43% (inactive)
COc1cc(C(=O)Nn2c(O)c(C3=c4ccccc4=NC3=O)sc2=S)ccc1O	-14.6% (inactive)
CSc1cccc(NC(=S)N(C(C)C)C(C)c2ccccn2)c1 (stereo not given)	-10.5% (inactive)
Cc1cc([N+](=O)[O-])ccc1NC(=O)C1CCCO1 (stereo not given)	-1.96% (inactive)
O=S(=O)(Nc1ccc2nc(-c3ccco3)[nH]c2c1)c1ccccc1	-13.3% (inactive)
Cc1cc(NC(=O)CSc2nc3cc(Cl)ccc3c(=O)n2Cc2ccco2)no1	6.67% (active)
Cc1cccc(NC(=O)NC(=S)NC(=O)c2ccccc2)c1	-0.76% (inactive)
Cc1cccc(NC(=S)NC(=O)c2ccc(Br)o2)c1	17.4% (active)
COc1ccccc1N1CCN(c2ccc([N+](=O)[O-])nc2)CC1	-22% (inactive)
COc1ccc(Cl)cc1C(=O)NNC(=S)NC1CCCC1	5.84% (active)
Cc1nn(C)cc1N1C(=O)c2cccc3c(N)ccc(c23)C1=O	-54.8% (inactive)
CCc1ccc(C2N3CC4([N+](=O)[O-])CN2CC([N+](=O)[O-])(C3)C4(C)C)cc1 (stereo not given)	-4.31% (inactive)
O=C1Nc2cc(Cl)c(Cl)cc2N(O)N1c1ccccc1Cl	-11.3% (inactive)
CC1(C)Cc2cccc(OCC(N)=O)c2O1	-3.71% (inactive)
Cc1cc(OC(=O)c2c(Cl)cccc2Cl)nc(C)n1	-14.7% (inactive)
O=C(CCc1ccccc1)NCCc1cccs1	-5.64% (inactive)
CCOC(=O)c1c(NC(=S)Nc2ccccc2)sc2c1CCN(C)C2	-15.5% (inactive)
COc1ccc(CN2CCOC2=O)cc1OC	-6.78% (inactive)
CC1(C)Cc2cccc(OCC(=O)NCc3ccccc3)c2O1	-7.06% (inactive)
CC(C)NC(=O)CCCn1c(=S)[nH]c2cc3c(cc2c1=O)OCO3	-9.07% (inactive)

Compound	activation (rescue from dofetilide block), less the hit threshold
CCn1c(=S)[nH]c2sc3c(c2c1=O)CCCCC3	37.3% (active)
Cc1cc(=O)oc2c1c(C)nn2-c1ccc(Cl)cc1	-1.68% (inactive)
CCOC(=O)N1CCN(C(=O)CN(c2ccc(C)c(C)c2)S(=O)(=O)c2ccccc2)CC1	-9.17% (inactive)
Cc1ccc2nc(-c3ccccn3)cc(C(=O)Nc3ccc4c(c3)OCO4)c2c1	-4.32% (inactive)
Cc1c(C)c2c(OCC(=O)N[C@@H](C(=O)O)c3ccccc3)cc3c(c2oc1=O)CCC(C)(C)O3	-2.69% (inactive)
C=CCNC(=S)NNC(=O)c1cc(Cl)ccc1OC	-3.41% (inactive)
Cc1ccc(S(=O)(=O)c2c[nH]c3ccc(C)cc3c2=O)cc1	-9.36% (inactive)
O=C(NNC(=S)NC1CCCCC1)c1ccccc1Cl	-19.3% (inactive)
CC1(C)Cc2c(sc(NC(=O)C(=O)N3CCOCC3)c2C#N)CO1	-11.7% (inactive)
COc1ccc(CNC(=O)C(C)n2nc(C)c3c(C)n(-c4ccccc4)nc3c2=O)c(OC)c1 (stereo not given)	-10.8% (inactive)
CCc1ccc(CN(C)C(=O)CCc2nnc(-c3ccc(-c4ccccc4)cc3)o2)nc1	-22.3% (inactive)
COc1ccc(CCc2nnc(CCC(=O)NCc3cnn(-c4ccccc4C)c3)o2)cc1	-3.52% (inactive)
Cc1cc(C)c2c(n1)sc1c(=O)n(-c3ccccc3)c(=O)[nH]c12	-5.76% (inactive)
O=C(CN(CC1CCCO1)C(=O)CNS(=O)(=O)c1ccc(F)cc1)NCc1ccco1 (stereo not given)	4.78% (active)
COc1ccc2cc(C(=O)NCC3CCCO3)[nH]c2c1 (stereo not given)	-3.17% (inactive)
Cc1cc(C)c(NC(=O)CSc2nc3ccncc3[nH]2)c(C)c1	-2.72% (inactive)
O=P(O)(CP(=O)(c1ccccc1)c1ccccc1)c1ccccc1	-3.04% (inactive)
CCCCNC(=O)c1ccc(-n2c(=S)[nH]c3ccccc3c2=O)cc1	-10.5% (inactive)
COC(=O)CNC(=O)C(CCSC)NC(C)=O (stereo not given) (Ac-[ξM]-Gly-OMe)	-1.31% (inactive)
CC1CCCCC1NC(=O)c1cn(C)c2ccc(S(=O)(=O)N3CCOCC3)cc2c1=O (stereo not given)	-5.24% (inactive)
Cc1cc(C)c(NC(=O)CS(=O)CC(=O)Nc2cccnc2)c(C)c1 (stereo not given)	7.98% (active)
CCN(CC)C(=O)CSc1nnc(C2CCCCC2)o1	-6.69% (inactive)
CC(C)CNC(=S)NC(=O)c1ccc(Cl)cc1	7.52% (active)
COCCCNC(=O)[C@H]1N2C(=O)c3ccccc3C2SC1(C)C (stereo not given in full)	-7.64% (inactive)
CCCCNC(=O)CCn1c(=S)[nH]c2cc3c(cc2c1=O)OCO3	-6.01% (inactive)

Source: PubChem BioAssay AID1511 (Johns Hopkins Ion Channel Center, 2009)
